Screening results deposited in PubChem BioAssay by University of Kansas High Throughput Screening Laboratory.
This is a sample that favours compounds with a hit; in the whole collection about 3.6% have one here.
Pf apPOL block: Pf-apPOL DNA polymerase inhibition; Recombinant Pf-apPOL, molecular beacon fluorescence, 1.5 h; inhibition, % at 10 µM; 210,000 tested, 0.25% active; AID 1794808
mHTT-CaM PPI inh: disrupts binding of mutant huntingtin to calmodulin; 190,000 tested, 3.6% active; P42858; AlphaScreen His-mHTT/GST-CaM binding, luminescence; inhibition, % at 15 µM
Each line names hits and unclear results; the compound was inactive in the other large screens. Rule as the data show it: active = inhibition above about 50%; inactive = the rest.

CCC(C)(C)C(=O)NCc1cccnc1	none
Cc1ccc2c(c1)c1cccc3c1n2CCN3CCC(N)=O	mHTT-CaM PPI inh 69
COc1cccc(C2=N/C(=C\c3ccc(SC)cc3)C(=O)O2)c1	none
O=C(Cn1ccc2ccc(N3CCCCC3)nc21)NC1CCCC1	none
COc1ccc(CN2CCCC2c2cc(C(C)C)no2)cc1CN1CCOCC1 (stereo not given)	none
O=C(c1ccc(F)cc1)N1CCc2ccccc21	none
Cc1ccc(C2C3CCCC=C3C(C#N)=C(N)C2(C#N)C#N)cc1 (stereo not given)	none
CCC(=O)Nc1ccc(S(=O)(=O)N2CCN(c3ccc(-n4ccnc4)nn3)CC2)cc1	none
O=S1(=O)N[C@@H]2Cc3ccccc3[C@H]2Oc2cc(Br)ccc21	none
O=C1c2cc(N3CCC4(CC3)OCCO4)c([N+](=O)[O-])cc2C(=O)N1c1ccccc1	none
O=C(CCc1nc2ccccc2n(Cc2c(F)cccc2Cl)c1=O)NCc1ccccc1	mHTT-CaM PPI inh 55.0
COc1cccc(NC(=O)C2CC(=O)N(c3cccc(C)c3)C2)c1 (stereo not given)	none
CCN1CCN(c2ncc3c(n2)CCN(Cc2ccc(Cl)c(F)c2)C3)CC1	mHTT-CaM PPI inh 63
O=C1NC2(CCN(Cc3cccc(F)c3)CC2)N=C1c1ccc(Br)cc1	none
CC(C)n1cnc2cc(CNC(=O)c3ccsc3)ccc21	none
O=C(NCc1ccccc1)N1CCC2(CC1)Nc1cc(F)ccc1-n1cccc12	mHTT-CaM PPI inh 51
CC1=NN(c2ccc(C)c(C)c2)C(=O)/C1=C/c1ccccc1Cl	none
Fc1cccc2c1NC(c1ccc(Cl)cc1)C1CC=CC21 (stereo not given)	mHTT-CaM PPI inh 59
O=C(Nc1ccc(F)cc1)c1coc(CN2CCN(c3cccc(Cl)c3)CC2)n1	none
Cc1ccc(S(=O)(=O)CCC(=O)Nc2ncc(Br)s2)cc1	mHTT-CaM PPI inh 69
O=C1/C(=C/c2c[nH]c3ccccc23)CC/C1=C\c1c[nH]c2ccccc12	mHTT-CaM PPI inh 98
Cc1oc2cc(OCc3ccc([N+](=O)[O-])cc3)ccc2c(=O)c1-c1ccccc1	none
O=C1CCCc2oc3ccc(NS(=O)(=O)c4cc([N+](=O)[O-])ccc4Cl)cc3c21	none
CC1CN(c2nc3ccccc3nc2C(C#N)C(=O)OCc2ccccc2)CC(C)O1 (stereo not given)	none
O=C(c1cccs1)N1CCC(c2nc(-c3ccncc3)no2)C1 (stereo not given)	none
O=C(c1ccoc1)N1CCC(n2c(-c3ccco3)nc3cccnc32)C1 (stereo not given)	none
COc1ccc(-c2ccc(OC)c([C@H]3[C@@H]4C=CCC[C@@]4(C)C(=O)N3Cc3ccccc3)c2)cc1	none
CCc1ccc(-c2[nH]ncc2CN2CCCC2c2c(C)noc2C)cc1 (stereo not given)	none
CCOC(=O)C1CCN(c2ccc(C(C)=O)cc2NC(=S)Nc2cc(Cl)ccc2Cl)CC1	none (no result: mHTT-CaM PPI inh)
N#CC1=C(N)OC2=C(C(=O)CCC2)C1c1ccccc1 (stereo not given)	none
OC1(c2ccccc2)CCN(Cc2ccccc2)C1 (stereo not given)	none
O=[N+]([O-])c1c(Cl)ncnc1Cl	none (no result: Pf apPOL block)
Cc1cccc(C(=O)N2CCC(=O)N([C@H](COCc3ccc(Cl)cc3)Cc3ccccc3)CC2)c1	mHTT-CaM PPI inh 99
c1ccc(-n2ncc3c2CCc2c-3[nH]c3ccccc23)cc1	none
O=C(Nc1ccccc1)N1CCCC1c1ccc(F)cc1 (stereo not given)	none
CNC(=O)Cc1csc(NC(=O)Cn2ccc3ccccc32)n1	none
O=C(NC1CC1)C1CCCN(c2ncnc3c2nc2n3CCCCC2)C1 (stereo not given)	none
CN(C)c1ccc(C=NNC(N)=S)c(O)c1	none (no result: mHTT-CaM PPI inh)
O=C(c1ccc(F)cc1)c1coc2ccc(Cl)cc2c1=O	none
Nc1ncnc(SC2=NCCS2)c1[N+](=O)[O-]	mHTT-CaM PPI inh 59
COCCNC(=O)N1CCC2(CC1)Nc1cc(F)ccc1-n1cccc12	none
Cc1cc(C)c(OCC(O)Cn2cnc3cc(C)c(C)cc32)c(C)c1 (stereo not given)	mHTT-CaM PPI inh 85
CCN1c2cc(C)ccc2-n2cccc2C12CCN(C(=O)Nc1ccc(F)cc1)CC2	none
COc1cc(OC)c(NC(=O)C2CCN(c3cc(=O)n(C)c(=O)n3C)CC2)cc1Cl	mHTT-CaM PPI inh 59
CCCn1c(-c2ccc(S(=O)(=O)N3CCOCC3)cc2)csc1=Nc1ccccc1	none
CCc1nc(-c2ccc(C(=O)N3CCc4ccccc4C3)cc2)cs1	mHTT-CaM PPI inh 60
COc1ccccc1NC(=O)CN(C)S(=O)(=O)c1ccc2[nH]c3c(c2c1)CCCC3	none
CC1=C(C(=O)Nc2ccccc2)C(c2ccc(OCc3ccccc3)cc2)n2nnnc2N1 (stereo not given)	mHTT-CaM PPI inh 62
